# Data as given in PubChem BioAssay (NCATS).
# Inconclusive results are not listed. Entries that show only a call come without a potency. Values without a mark were called inactive. Active and inactive are the calls of the source. The call rests on the fitted dose curve; in most records, active means well fitted cell-killing curve with a large enough effect; inconclusive means small, poorly fitted or top-dose-only effect, or effect the other way; inactive means flat fitted curve, though single readings scatter.
# Columns and labels:
# Assay in all cases: Primary qHTS to identify gynecologic anti-cancer compounds using libraries of approved drugs and bioactive compounds (AID 1345084); further: nearly all actives have a fitted effect of over 55% in size
# Conditions in all cases: Gynecologic cancer cell panel viability, ATPlite luminescence, 48 h; series mostly up to 57.5 µM
# [1] = system: JEG-3
# Summary of the method: (§1)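 In this quantitative HTS, cell killing is estimated from loss of ATP-dependent luciferase light. Cells see five compound concentrations over a 48 h exposure.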
# [2] = system: OV90
# Summary of the method: as §1
# [3] = system: PA-1
# Summary of the method: as §1
# [4] = system: SKOV3
# Summary of the method: as §1
# [5] = system: Tov-21-G
# Summary of the method: as §1
# [6] = system: Tov112D
# Summary of the method: as §1
# Potency means the concentration at half of the fitted maximal effect.
smiles,measurement,setting,value
CCCCCN(CCC12CC3CC(CC(C3)C1)C2)C(=O)NCCCc1ccncc1,Potency,[1],inactive
same,Potency,[2],inactive
same,Potency,[3],inactive
same,Potency,[4],inactive
same,Potency,[5],inactive
same,Potency,[6],inactive
OCc1ccc(-c2ccc(-c3ccc(CO)s3)o2)s1,Potency,[1],inactive
same,Potency,[2],3.16 µM (active)
same,Potency,[3],0.355 µM (active)
same,Potency,[4],12.6 µM (active)
same,Potency,[5],inactive
C=CC(=O)Nc1cccc(Oc2nc(Nc3ccc(N4CCN(C)CC4)cc3OC)ncc2Cl)c1,Potency,[1],inactive
same,Potency,[2],inactive
same,Potency,[3],inactive
same,Potency,[4],15.8 µM (active)
CCOc1ccccc1OCCNC(C)Cc1ccc(OC)c(S(N)(=O)=O)c1 (centres undefined),Potency,[1],inactive
same,Potency,[2],inactive
same,Potency,[3],inactive
same,Potency,[4],inactive
same,Potency,[5],inactive
same,Potency,[6],inactive
COc1cc(C)c(Sc2cnc(NC(=O)c3ccc(CNC(C)C(C)C)cc3)s2)cc1C(=O)N1CCN(C(C)=O)CC1 (centres undefined),Potency,[1],inactive
same,Potency,[2],inactive
same,Potency,[3],22.4 µM (active)
Cc1c(Cn2c(C)nc3c(C(=O)O)cc(N4CCOCC4)cc32)cccc1C(F)(F)F,Potency,[1],inactive
same,Potency,[2],inactive
same,Potency,[3],inactive
same,Potency,[4],inactive
same,Potency,[5],inactive
same,Potency,[6],inactive
Cc1cc(Nc2ncnc3ccc(-c4ccc(CNCCS(C)(=O)=O)o4)cc23)ccc1Oc1ccn2ncnc2c1,Potency,[1],inactive
same,Potency,[2],inactive
same,Potency,[3],inactive
same,Potency,[4],inactive
same,Potency,[5],inactive
same,Potency,[6],inactive
CC(C)c1noc(N2CCC(COc3ccc(-c4ccc(S(C)(=O)=O)cc4)nc3)CC2)n1,Potency,[1],inactive
same,Potency,[2],inactive
same,Potency,[3],inactive
same,Potency,[4],inactive
same,Potency,[5],inactive
same,Potency,[6],inactive
CCCn1c(=O)c2[nH]c(-c3cnn(Cc4cccc(C(F)(F)F)c4)c3)nc2n(CC)c1=O,Potency,[1],inactive
same,Potency,[2],inactive
same,Potency,[3],inactive
same,Potency,[4],inactive
same,Potency,[5],inactive
same,Potency,[6],inactive
Clc1cccc(-c2nnnn2Cc2cccnc2)c1Cl,Potency,[1],inactive
same,Potency,[2],inactive
same,Potency,[3],inactive
same,Potency,[4],inactive
same,Potency,[5],inactive
same,Potency,[6],inactive
C#Cc1cccc(Nc2ncnc3cc(OC)c(OCCCCCCC(=O)NO)cc23)c1,Potency,[1],10 µM (active)
same,Potency,[2],5.62 µM (active)
same,Potency,[3],5.01 µM (active)
same,Potency,[4],8.91 µM (active)
same,Potency,[5],10 µM (active)
same,Potency,[6],7.08 µM (active)
COc1cc2c(Oc3ccc(NC(=O)C4(C(=O)Nc5ccc(F)cc5)CC4)cc3F)ccnc2cc1OCCCN1CCOCC1,Potency,[1],inactive
same,Potency,[2],12.6 µM (active)
same,Potency,[3],28.2 µM (active)
same,Potency,[4],22.4 µM (active)
same,Potency,[5],15.8 µM (active)
same,Potency,[6],12.6 µM (active)
COc1cccc(Nc2c(C(N)=O)cnc3c(C)cc(S(=O)(=O)c4cccc(C(=O)N(C)C)c4)cc23)c1,Potency,[1],inactive
same,Potency,[2],inactive
same,Potency,[3],inactive
same,Potency,[4],inactive
same,Potency,[5],inactive
same,Potency,[6],inactive
O=C1CCC[C@@H]2[C@H]3CCC[N+]4([O-])CCC[C@@H](CN12)[C@@H]34 (some centres undefined),Potency,[1],inactive
same,Potency,[2],inactive
same,Potency,[3],inactive
same,Potency,[4],inactive
same,Potency,[5],inactive
same,Potency,[6],inactive
CN(C1CCc2c(c3ccccc3n2CC(=O)O)C1)S(=O)(=O)c1ccc(F)cc1 (centres undefined),Potency,[1],inactive
same,Potency,[2],inactive
same,Potency,[3],inactive
same,Potency,[4],inactive
same,Potency,[5],inactive
same,Potency,[6],inactive
Cc1ccc(NC(=O)C2(c3ccc4c(c3)OC(F)(F)O4)CC2)nc1-c1cccc(C(=O)O)c1,Potency,[1],inactive
same,Potency,[2],inactive
same,Potency,[3],inactive
same,Potency,[4],inactive
same,Potency,[5],inactive
same,Potency,[6],inactive
Clc1cccc(-n2nnnc2NCc2ccccc2Oc2ccccn2)c1Cl,Potency,[1],inactive
same,Potency,[2],inactive
same,Potency,[3],inactive
same,Potency,[4],inactive
same,Potency,[5],inactive
same,Potency,[6],inactive
CC(C)(C)c1cc(NC(=O)Nc2ccc(-c3cn4c(n3)sc3cc(OCCN5CCOCC5)ccc34)cc2)no1,Potency,[1],inactive
same,Potency,[2],inactive
same,Potency,[3],inactive
same,Potency,[4],inactive
same,Potency,[5],inactive
same,Potency,[6],inactive
Cn1c(CNc2ccc(C(=N)N)cc2)nc2cc(C(=O)N(CCC(=O)O)c3ccccn3)ccc21,Potency,[1],inactive
same,Potency,[2],inactive
same,Potency,[3],inactive
same,Potency,[4],inactive
same,Potency,[5],inactive
same,Potency,[6],inactive
CC(=O)c1c(C)c2cnc(Nc3ccc(N4CCNCC4)cn3)nc2n(C2CCCC2)c1=O,"activity change, negative = cytotoxicity",[1],-5.97% [at 6.55 µM]
same,"activity change, negative = cytotoxicity",[2],15% [at 6.55 µM]
same,"activity change, negative = cytotoxicity",[3],-9.61% [at 6.55 µM]
same,"activity change, negative = cytotoxicity",[4],4.84% [at 6.55 µM]
same,"activity change, negative = cytotoxicity",[5],-13.1% [at 6.55 µM]
same,"activity change, negative = cytotoxicity",[6],-4.97% [at 6.55 µM]
Cn1c(=O)n(-c2ccc(C(C)(C)C#N)cc2)c2c3cc(-c4cnc5ccccc5c4)ccc3ncc21,Potency,[1],inactive
same,Potency,[2],1.41 µM (active)
Cc1cn2c(-c3cn[nH]c3)cnc2c(Nc2ccc(C(=O)N3CCNCC3)cc2F)n1,Potency,[1],inactive
same,Potency,[2],inactive
CNC(=O)c1ccc(-c2cnc3ncc(Cc4ccc5ncccc5c4)n3n2)cc1F,Potency,[1],inactive
same,Potency,[2],inactive
same,Potency,[3],inactive
same,Potency,[4],inactive
same,Potency,[5],inactive
same,Potency,[6],inactive
